Compounds with a hit are over-represented: about 19% of the library has one in this group of screens.
HT1080-NT tox: kills 2HG-producing HT-1080-NT fibrosarcoma cells; HT-1080-NT fibrosarcoma viability, CellTiter-Glo ATP luminescence, 48 h; Potency, µM (doses to about 46.1 µM), for inactives: at the top dose activity, negative = less viability, hits mostly cytotoxic; hit rate 1.6% among 360,000; AID 686970;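 also: NT is the 2HG producing partner of a matched IDH1 knockdown line; potency is read from the fitted curve at half-maximal effect; 0% = DMSO-treated cells and -100% = media-only wells without cells; nearly all actives have a fitted effect of over 55% in size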
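HT-1080-NT fibrosarcoma cells (2HG-overproducing), 750 cells/well in RPMI with 5% FBS, dosed after 2 h and incubated 48 h at 37C. CellTiter-Glo luminescence normalized to DMSO and no-cell wells; concentration-response curves fitted and classed.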
ELG1 DNA repair: blocks ELG1-dependent DNA repair in HEK293T cells. Potency, µM (doses to about 46.1 µM), inactives show at the top dose activity change, negative = inhibition, usual class: inhibitors. AID 504467. HEK293T ELG1-luciferase reporter, luminescence, 16 h; DNA damage induced by 5-fluorouridine. hit rate 2.3% among 330,000; also: potency is read from the fitted curve at half-maximal effect; nearly all actives have a fitted effect of over 55% in size
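Quantitative HTS, concentration-response format. 2,000 cells/well co-treated with 5-fluorouridine and compound, 16 hr in 5% CO2 at 37 °C; ONE-Glo luminescence read after 30 min.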
TDP1 cell CPT: growth inhibition of DT40 Tdp1-/-;hTDP1 cells with camptothecin (screen for TDP1 inhibitors) | hit rate 12% among 420,000 | chicken DT40 Tdp1-/-;hTDP1 cells + 20 nM CPT, ATP luminescence, 48 h | AID 686979 | Potency, µM (highest dose often 46.2 µM), without a hit: at the top dose activity change, negative = growth inhibition, usual class: inhibitors; also: potency is read from the fitted curve at half-maximal effect; nearly all actives have a fitted effect of over 55% in size
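Chicken DT40 Tdp1-/- cells stably complemented with human TDP1 were seeded at 400 cells/well in medium containing 20 nM camptothecin, exposed to pin-transferred compounds, and grown at 37 °C for at least 48 hr. Viability was read as ATP luminescence.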
DT40 TDP1 no CPT: qHTS for Inhibitors of human tyrosyl-DNA phosphodiesterase 1 (TDP1): qHTS in cells in absence of CPT; AID 686978, 2013; DT40 Tdp1-/- hTDP1 cells, no CPT, ATP luminescence, 48 h; hit rate 15% among 420,000; Potency, µM (doses to about 46.2 µM), inactives show at the highest dose activity change, negative = growth inhibition, actives largely listed as inhibitors; also: potency is read from the fitted curve at half-maximal effect; nearly all actives have a fitted effect of over 55% in size
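Readout: luminescence from CellTiter-Glo after 30 min in the dark at RT. Cells: DT40 Tdp1-/- with stable hTDP1, 400/well. Exposure: compounds alone, ≥48 hr, 37 °C.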
HT1080 IDH1KD tx: toxicity to HT-1080 IDH1 knockdown cells (counter line) | HT-1080 IDH1 knockdown viability, ATP luminescence, 48 h | Potency, µM (titrated, usually from 46.1 µM), for the others: at the highest dose activity, negative = toxicity, hits mostly cytotoxic | hit rate 2% among 360,000;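 also: potency is read from the fitted curve at half-maximal effect; 0% = DMSO wells and -100% = cell-free medium wells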
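Knockdown cells (IDH1KD HT-1080) received compounds 2 h after plating at 750 cells/well and were kept 48 h at 37 °C in 5% FBS RPMI. A CellTiter-Glo luminescence read gave % activity for curve fitting.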
IL1B secr inh: blocks inflammasome-driven IL-1 beta release; THP-1 LPS/ATP IL-1B secretion, AlphaLISA, 16 h; stronger effect = lower value; activity change, % at 57.5 µM; hit rate 4.7% among 360,000; AID 743279; in the data active = activity change below about -50%; inconclusive = mostly about -30% to -49%
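Secreted IL-1B measured by AlphaLISA bead assay after 16 h compound exposure of THP-1 cells; compounds (final up to 57.5 uM) added 1 h before LPS (250 ng/mL) and ATP (1.25 mM) stimulation; lower signal means less secretion.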
Active calls of the source: *; ? = inconclusive; . = no result shown; [ ] = another dose, or the depositor's remark. Unless noted, calls follow the shape of the dose curve; as a rule, active = well fitted curve in the direction sought with a large enough effect; inconclusive = small, poorly fitted or top-dose-only effect, or another doubt; inactive = no such curve, though single readings can be large; an effect the other way counts as inactive or inconclusive. Unless noted, % is scaled to controls: 0 for no effect and ±100 for the full control effect.

SMILES	HT1080-NT tox	ELG1 DNA repair	TDP1 cell CPT	DT40 TDP1 no CPT	HT1080 IDH1KD tx	IL1B secr inh
COc1ccccc1-c1cccc([C@@H]2C[C@H]3[C@H](CON3C)CN2Cc2ccccc2)c1	-16%	.	?	21µM*	-17%	-2
Cc1nnc(SCC(=O)Nc2cccc(S(=O)(=O)N(C)c3ccccc3)c2)s1	2%	?	8.2µM*	6.5µM*	-1%	11
COc1ccc(N(Cc2cc(=O)[nH]c3ccccc23)C(=O)CCl)cc1	3.3µM*	?	2.1µM*	2.1µM*	23µM*	-98*
CCN(CC)S(=O)(=O)c1ccc(C)c(NC(=S)N2CCN(c3ccccn3)CC2)c1	-4%	16µM*	18µM*	15µM*	0%	-73*
COc1ccc(Cn2c(C(=O)O)c(CNCc3cccs3)c3ccc(C)cc32)cc1	.	.	?	18µM*	.	.
CCN1CCN(c2ccc(NC(=O)c3cc(S(=O)(=O)N4CCCC4)ccc3Cl)cc2)CC1	-2%	25%	?	26µM*	-1%	21
Cc1cc(C)n(-c2ccc(S(=O)(=O)N3CCOCC3)cc2[N+](=O)[O-])n1	3%	0%	3%	-12%	9%	7
CCOc1ccc(CC(=NCCc2ccccc2)C2=C(O)CC(C)(C)CC2=O)cc1OCC	0%	?	15µM*	16µM*	-1%	-66*
Cc1nnc2c(NCCc3ccccc3)nc3ccccc3n12	5%	?	-14%	-6%	1%	45
CC(Sc1nnc(-c2cccnc2)o1)C(=O)NC1CCCC1 (stereo unspecified)	2%	7%	-10%	-4%	9%	-3
CC(C)(C)c1ccc(/C=C2\Oc3cc(O)ccc3C2=O)cc1	?	?	21µM*	?	?	-74*
c1ccc2c(N3CCCCC3)ncnc2c1	-20%	?	?	21µM*	-17%	27
Cc1ccc2nc(N3CCN(c4cccc(C)c4C)CC3)c3nncn3c2c1	.	.	-25%	-9%	.	.
CC(C)(C)n1c(O)c2n(c1=O)Cc1ccccc1N=C2c1ccccc1	7%	.	?	?	1%	7
Cc1ccc(CNC(=O)Cn2cnc(C(=O)Nc3ccc(C)c(C)c3)n2)o1	10%	?	-18%	-27%	4%	-7
CCOc1ccc(CCNC(=O)CCNC(=O)c2ccco2)cc1OCC	-1%	10%	-24%	20%	6%	-7
O=C(Nc1ccc(N2CCOCC2)c(Cl)c1)C1CCCCC1	0%	21µM*	21µM*	16µM*	4%	-22
O=c1c(-c2ccc(F)cc2)nc2cncnc2n1C1CC1	.	.	5%	2%	.	.
CC(CNc1ccccc1O)C(=O)O (stereo unspecified)	-1%	-3%	?	26µM*	-44%	-1
Cc1cc(C)c2c(=O)n(CC(=O)N3CCC(Cc4ccccc4)CC3)sc2n1	.	5%	.	.	.	.
COc1ccc(C2C(C#N)=C(N)N(c3sc4c(c3C#N)CCCC4)C3=C2C(=O)CC(C)(C)C3)cc1 (stereo unspecified)	2%	-12%	21µM*	?	-1%	-2
COc1cccc(-c2nc(NCC3CCCO3)c3ccccc3n2)c1O (stereo unspecified)	-6%	?	?	?	-2%	-84*
CCSc1nccc(-c2nn(-c3ccc(C)cc3)ccc2=O)n1	10µM*	10µM*	6.5µM*	6.5µM*	9.2µM*	-3
CCOc1ccc(-c2cc(NC(=O)c3ccccc3)c(C(=O)OC)s2)cc1	.	.	?	12µM*	.	.
Cc1ccc(S/C(=N/S(=O)(=O)c2ccc(Cl)cc2)c2ccccc2)cc1	.	.	11µM*	10µM*	.	.
SMILES	HT1080-NT tox	ELG1 DNA repair	TDP1 cell CPT	DT40 TDP1 no CPT	HT1080 IDH1KD tx	IL1B secr inh
Cc1nc(SC2CC(=O)N(c3ccccc3)C2=O)n[nH]1 (stereo unspecified)	17%	1%	1.5µM*	5.2µM*	12%	-23
CC(OC(=O)c1cccc(-n2cnnn2)c1)C(=O)Nc1ccc(F)c(F)c1F (stereo unspecified)	3%	.	?	?	0%	12
N#Cc1nc(-c2cccc(Cl)c2)oc1N1CCC(C(N)=O)CC1	-18%	1%	-16%	-23%	-13%	-21
COc1cc(C2Nc3ccccc3-c3nnc(SCc4ccc(C)cc4)nc3O2)cc(OC)c1O (stereo unspecified)	.	.	-30%	?	.	.
CCN(CC)C(=O)c1[nH]cnc1C(=O)NCc1ccc(CNC(=O)OC(C)(C)C)cc1	3%	-7%	?	-20%	5%	15
COc1cc2sc(-c3ccc(S(C)(=O)=O)cc3)c(-c3ccc4c(c3)OCO4)c2cc1OC	-14%	?	-10%	?	-18%	-15
COc1ccc(-c2cnnn2-c2ccc(NC(=O)c3ccc(S(=O)(=O)N4CCCCC4)cc3)cc2)cc1	3%	?	?	?	-8%	15
CCOC(=O)CCS(=O)(=O)c1ccc(-c2ccc(S(=O)(=O)CCC(=O)OCC)cc2)cc1	5%	8%	-13%	-12%	4%	-99*
COc1ccc(/C=N/NC(=O)CC(=O)N/N=C/c2ccc(OC)cc2)cc1	-5%	-1%	-13%	?	0%	-5
C#CCn1cc(CNC[C@H]2O[C@@H](n3cnc4c(=O)[nH]c(N)nc43)[C@H](O)[C@@H]2O)c2ccccc21	16%	.	7%	34%	16%	11
COCCCNC(=O)C(C#N)c1nc2ccccc2nc1N1CCCC1 (stereo unspecified)	5%	21µM*	-20%	-29%	10%	-6
CCn1ncc(C2=NOC(C(=O)NCc3ccc(OC)cc3)C2)c1C (stereo unspecified)	?	-21%	16µM*	?	?	31
COc1nc(NCCN2CCOCC2)nc(Nc2ccccc2)n1	9%	?	27%	8%	5%	8
COc1ccc(/C(O)=C(\C#N)c2nc3ccccc3n2C)cc1OC	-3%	3%	-26%	-28%	-27%	-3
CN(C(=O)COC(=O)Cc1c(Cl)cccc1Cl)C1CCS(=O)(=O)C1 (stereo unspecified)	6%	1%	-28%	-4%	0%	-8
Cc1ccc(CNC(=O)c2cccc(NC(=O)N3CCSc4ncccc43)c2)cc1	.	.	?	21µM*	.	.
O=C(NCCc1cn2cccnc2n1)C1CCC(=O)N(Cc2ccccc2F)C1 (stereo unspecified)	6%	.	-11%	-4%	12%	4
